Test results as given in PubChem BioAssay (NCI).
About 79,000 compounds went through this panel and 15% of them were active in at least one assay; those are over-represented in the sample as a whole. Values without a mark were called inactive. Activity calls are given as the source filed them. Rule as the data show it: active = growth inhibition above about 70%; inactive = the rest.

Columns and labels:
[1] = NCI Yeast Anticancer Drug Screen. Data for the rad50 strain (AID 155);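 also: 0% = growth of vehicle-only cultures of the same strain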; conditions: S. cerevisiae rad50 strain growth inhibition, active compounds read high
Outline: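 Yeast carrying a defined DNA repair defect were exposed to test compounds, and growth was compared with vehicle-treated controls to give percent inhibition.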

[2] = NCI Yeast Anticancer Drug Screen. Data for the mec2-1 strain (AID 157); conditions: S. cerevisiae mec2-1 strain, active compounds read high
Outline: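 Readout is yeast growth inhibition, normalised to vehicle-treated controls, in the mec2-1 strain exposed to compound.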

[3] = NCI Yeast Anticancer Drug Screen. Data for the sgs1 mgt1 strain (AID 161);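 also: 0% = growth of cultures given vehicle only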; conditions: S. cerevisiae sgs1 mgt1 strain, active compounds read high
Outline: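 This yeast growth screen uses a strain with defined DNA-repair lesions; compound-treated growth is compared with vehicle-treated growth.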

[4] = NCI Yeast Anticancer Drug Screen. Data for the cln2 rad14 strain (AID 165);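 also: 0% = growth equal to vehicle treated cultures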; conditions: S. cerevisiae cln2 rad14 strain, active compounds read high
Outline: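 Relative to vehicle controls, growth inhibition of compound-treated cln2 rad14 yeast was recorded.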

[5] = NCI Yeast Anticancer Drug Screen. Data for the bub3 strain (AID 167); conditions: S. cerevisiae bub3 mutant strain, active compounds read high
Outline: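 Compounds were applied to a genetically altered yeast strain carrying a cell-cycle control defect. Growth inhibition was scored against vehicle-treated controls.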

[6] = NCI Yeast Anticancer Drug Screen. Data for the mlh1 rad18 strain (AID 175); conditions: S. cerevisiae mlh1 rad18 strain growth inhibition, active compounds read high
Outline: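 Test agents were incubated with a yeast strain of defined genotype (DNA damage repair defect). Inhibition of growth was derived by comparison with vehicle-exposed cultures.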

[7] = at 5.0 µM (retest, dose inferred, filed as 0.5)
[8] = at 50.0 µM (retest, dose inferred, filed as 5.0)

Row | SMILES | growth inhibition [1, 7] [%] | growth inhibition [1, 8] | growth inhibition ([1]; at 50.0 µM) | growth inhibition [2, 7] [%] | growth inhibition [2, 8] | growth inhibition ([2]; at 50.0 µM) | growth inhibition [3, 7] [%] | growth inhibition [3, 8] | growth inhibition ([3]; at 50.0 µM) | growth inhibition [4, 7] [%] | growth inhibition [4, 8] | growth inhibition ([4]; at 50.0 µM) | growth inhibition [5, 7] [%] | growth inhibition [5, 8] | growth inhibition ([5]; at 50.0 µM) | growth inhibition [6, 7] [%] | growth inhibition [6, 8] | growth inhibition ([6]; at 50.0 µM)
1 | COc1cc(CC(=O)O)c(Cc2ccc3c(c2)Cc2ccccc2-3)cc1OC | -7 | 94% (active) | 49% | 4 | 77% (active) | 53.5% | -1 | 92% (active) | 52.1% | 6 | 91% (active) | 88.7% (active) | -7 | 95% (active) | 94.5% (active) | 2 | 88% (active) | 47.6%
2 | Cc1c2ccccc2c(C)n2c1nc1cc(Cl)c(Cl)cc12 | 12 | 95% (active) | 86.2% (active) | 7 | 93% (active) | 91.3% (active) | 26 | 45% | 89.3% (active) | 27 | 95% (active) | 87.1% (active) | 18 | 97% (active) | 89.9% (active) | 23 | 96% (active) | 85.6% (active)
3 | C1=Nc2ccccc2/C1=C/c1ccccc1 | 10 | 22% | 72.9% (active) | -9 | 20% | 48.8% | -13 | 19% | 49.7% | 27 | 26% | 40% | 9 | 38% | 64.4% | 2 | 50% | 52.1%
4 | COC(C(=O)O)c1ccccc1 (stereo not given) | -1 | 9% | 75% (active) | -1 | -3% | 8.9% | -2 | -2% | 74.8% (active) | 1 | -5% | -1.95% | -2 | 1% | 47.1% | -3 | 0% | 79.5% (active)
5 | N#CCCN(CCC#N)c1ccc(C(Sc2ccccc2)C(NC(=O)c2cc([N+](=O)[O-])ccc2Cl)C(=O)Sc2ccccc2)cc1 (stereo not given) | 29 | 74% (active) | 75.7% (active) | 25 | 93% (active) | 58.8% | 30 | 85% (active) | 51.3% | 16 | 37% | 51.6% | 22 | 91% (active) | 74.7% (active) | 47 | 85% (active) | 73.3% (active)
6 | COc1ccc(-c2c(C(=O)O)[nH]c3ccccc23)cc1 | 38 | 90% (active) | 96.8% (active) | 12 | 87% (active) | 97.5% (active) | 35 | 98% (active) | 97.5% (active) | 25 | 88% (active) | 98.5% (active) | 58 | 98% (active) | 96.2% (active) | 65 | 97% (active) | 99% (active)
7 | Cn1cnc(=S)c2[nH]cnc21 | -1 | -2% | 10.9% | -3 | -4% | -0.45% | -2 | -5% | -4.55% | -2 | -4% | 59.6% | 0 | -5% | -8.5% | -4 | -1% | 4.05%
8 | CN(NC(=O)/C(=C\c1ccco1)NC(=O)c1ccccc1)c1cn[nH]c(=O)c1Cl | 9 | 36% | 86.2% (active) | -9 | 13% | 83.4% (active) | -2 | 6% | 87.8% (active) | 7 | 13% | 62.7% | -10 | 27% | 90.6% (active) | -6 | 47% | 93.5% (active)
9 | S=c1nc(/C=C/c2ccc(Cl)c(Cl)c2)[nH][nH]1 | 29 | 68% | 79.5% (active) | 28 | 51% | 44.8% | 27 | 51% | 65.2% | 31 | 42% | 65% | 33 | 67% | 83.7% (active) | 39 | 71% (active) | 22.6%
10 | COCCNC(=O)C1C(=O)N(CCOC)C(=O)/C1=N/N (stereo not given) | 1 | -1% | -33.3% | 1 | 5% | 0.6% | 8 | -1% | 13.6% | -2 | 6% | 35% | 0 | 20% | -0.25% | -3 | -2% | 5.5%
